# Reference: PubChem BioAssay
# Several values for one entry are separate records, joined by “and”; a condition that tells them apart may be missing. Identical values can stand only once. Activity calls are given as the source filed them. Unless noted, no stated cut-off is given here; in the data, active means parasite load remaining mostly below about 12% (no sharp cut-off); inactive means mostly above about 10%.
# Assays:
# [1] = yeast 75Q aggregation reduction – 75Q-TubU reporter (AID 1593); settings: Yeast 75Q polyglutamine aggregation reporter
# [2] = blockers of cytochrome c efflux from mitochondria – biochemical, purified mitochondria (AID 1603); settings: stronger effect = lower value;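 further: mouse liver mitochondria challenged with calcium chloride; signal normalized to the plate average as 100%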
# [3] = polyglutamine aggregate formation blockers (AID 1604); settings: polyglutamine-induced protein aggregation inhibition assay; stronger effect = higher value; tested at 2.5 µM
# [4] = P. berghei load reduction in hepatocytes – cell-based, HepG2, luciferase luminescence, HepG2 viability, primary screen (AID 624349);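 further: 100% = mean of DMSO negative control wells on the same plate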; settings: P. berghei liver stage in HepG2, luciferase luminescence, concentration not given here; parasite load remaining: stronger effect = lower value; viability: measured here: HepG2 viability without parasites
# [5] = Wnt pathway potentiators raising nuclear beta-catenin – imaging, WNT3A-conditioned medium, mouse C2C12, NPC library, primary screen (AID 1117326; in the data active means nuclear beta-catenin stimulation mostly above about 4.2%, no sharp cut-off; inactive means mostly below about 10%); settings: stronger effect = higher value
# [6] = stimulators of insulin release from INS-1E, primary screen, cell-based, 5 mM glucose, NPC library (AID 1117329;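 active means compound raises insulin release from rat beta cells at 5 mM glucose, no numeric limit stated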); settings: rat INS-1E insulin secretion, at 10 µM, stronger effect = higher value
# [7] = growth inhibition of GSK3B-pretreated HCT116 cells – cell-based, CellTiter-Glo, 0.2 to 20 µM (AID 1117336;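 active means compounds lowering colon cancer cell viability after pretreatment blocking the GSK3B kinase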); settings: HCT116 viability after GSK3B inhibitor, at 20 µM, stronger effect = higher value
# [8] = inhibition of endothelial tube formation, primary screen, imaging, VEGF stimulated, CD31 staining, tube area, NPC library (AID 1117340;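 active means compound that reduces growth-factor-driven endothelial tube area in a mixed cell culture, no cutoff stated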); settings: VEGF-stimulated ADSC/ECFC co-culture, at 10 µM, stronger effect = higher value
# [9] = GLP1 release stimulators, primary, NCI-H716, NPC library (AID 1117341;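 active means compound raises GLP1 secretion from the human gut endocrine cells, with no numeric limit stated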); settings: NCI-H716 cells, at 10 µM, stronger effect = higher value
# [10] = HCT116 colon cancer cell growth inhibition, primary screen, CellTiter-Glo luminescence, NPC library (AID 1117342;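 active means compounds that lower survival of HCT116 colon cancer cells in the luminescence readout, no numeric limit stated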); settings: at 20 µM (top of the series)
# [11] = reduced SW480 viability measured with CellTiter-Glo, NPC library, primary (AID 1117343;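 active means compounds that lower viability of the colon cancer cells in the luminescence readout, with no numeric limit stated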); settings: CellTiter-Glo luminescence; at 20 µM (top of the series)
# [12] = NPC library primary testing for decreased DLD-1 cell viability via CellTiter-Glo (AID 1117346;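 active means compounds that lower survival of DLD-1 colon cancer cells in the luminescence readout, no cutoff given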); settings: DLD-1 viability, CellTiter-Glo luminescence; at 20 µM (top of the series)
# [13] = molecular target: 6-phosphogluconate dehydrogenase, decarboxylating (Homo sapiens) (UniProt P52209); assay: inhibition of human phosphogluconate dehydrogenase – biochemical, recombinant enzyme, NADPH absorbance, primary screen (AID 1159550;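 active means at least 20% inhibition of 6-phosphogluconate dehydrogenase activity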); settings: recombinant 6PGD, NADPH absorbance 341 nm; at 10 µM; stronger effect = higher value
# [14] = EMT-state selective cytotoxicity in co-culture – imaging, PC-3E GFP, TEM4-18 mCherry, primary screen (AID 1345086;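 active means compounds killing one labelled cell type while sparing the other, by normalised counts and ratio limits, not self-fluorescent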;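 on all read-outs here: cells exposed to compound for 72 h before imaging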;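 on red/green cell ratio (normalised): normalised mesenchymal count divided by normalised epithelial count so high means epithelial killing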); settings: PC-3E GFP / TEM4-18 mCherry co-culture, imaging cell counts, at 1 µM; for red/green cell ratio (normalised): actives lie on both sides
# [15] = system: Aerobactin synthetase IucA (Klebsiella pneumoniae hvKP1); assay: IucA enzyme inhibition, primary screen, biochemical, Spectrum library (AID 1346200; call rule not given here;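 further: 100% = wells without compound and 0% = wells lacking enzyme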); settings: malachite green pyrophosphate, A620, at 8 µM, stronger effect = lower value
# [16] = viability loss with induced miR-34 in A549 – imaging, A549 dox-inducible miR-34, nuclei and caspase counts, primary screen (AID 1347080;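 active means compounds whose cell count with miR-34 switched on is under 0.7 times the count with it off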); settings: A549 miR-34 inducible, Hoechst nuclei count, 48 h
# [17] = MELAS cybrid and Rieske KO viability enhancers – cell-based, MELAS cybrids, Rieske KO mouse fibroblasts, CellTiter-Glo, primary screen (AID 1508586;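 active means mean z-score across replicates of 1.96 or higher in either the MELAS or the Rieske mutant cell line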;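 further: z relative to plate mean and SD of compound and empty wells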); settings: low glucose
# [18] = molecular target: NAD(+) hydrolase SARM1 (Homo sapiens) (UniProt Q6SZW1); assay: blocking NAD cleavage by SARM1 SAM-TIR – cell lysate, NAD-Glo luminescence (AID 1508614;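 active means compound whose remaining NAD level is above about 45 nM, limit read from the data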); settings: SAM-TIR HEK293T lysate NADase, at 1 µM, stronger effect = higher value
# [19] = molecular target: Mitogen-activated protein kinase 7 (Homo sapiens) (UniProt Q13164); assay: Gal4-ERK5 driven luciferase induction – cell-based, HTS, primary screen (AID 1508626;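 active means luciferase signal above three times the same-plate solvent-only control wells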;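 further: luciferase driven by Gal4-ERK5 fusion binding five Gal4 sites before minimal TATA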); settings: HeLa Gal4-ERK5 transactivation, 18 h, at 5 µM, stronger effect = higher value
# [20] = measured here: epithelial PC-3E GFP cell survival
# [21] = measured here: mesenchymal TEM4-18 mCherry cell survival
# [22] = measured here: relative caspase fold change +Dox/-Dox
# [23] = measured here: total cells with miR-34 induction, stronger effect = lower value
# [24] = measured here: total cells without miR-34 induction
# [25] = MELAS cybrid survival, CellTiter-Glo 48 h, stronger effect = higher value
# [26] = Rieske KO mouse fibroblast survival, CellTiter-Glo 72 h
# Sequence of 6-phosphogluconate dehydrogenase, decarboxylating (Homo sapiens) (P52209 whole entry, looked up): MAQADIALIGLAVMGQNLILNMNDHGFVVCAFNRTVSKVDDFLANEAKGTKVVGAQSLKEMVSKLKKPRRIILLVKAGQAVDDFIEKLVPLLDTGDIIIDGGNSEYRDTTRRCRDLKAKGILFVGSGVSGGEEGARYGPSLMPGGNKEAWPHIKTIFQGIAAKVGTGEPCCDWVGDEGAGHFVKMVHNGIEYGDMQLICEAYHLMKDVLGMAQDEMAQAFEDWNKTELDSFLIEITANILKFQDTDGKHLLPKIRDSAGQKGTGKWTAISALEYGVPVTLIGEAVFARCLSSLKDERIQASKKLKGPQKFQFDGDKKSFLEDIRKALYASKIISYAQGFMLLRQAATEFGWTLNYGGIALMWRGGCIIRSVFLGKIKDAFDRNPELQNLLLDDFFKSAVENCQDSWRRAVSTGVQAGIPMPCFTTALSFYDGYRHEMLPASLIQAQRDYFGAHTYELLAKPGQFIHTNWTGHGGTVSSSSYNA
# Sequence of Mitogen-activated protein kinase 7 (Homo sapiens) (Q13164 whole entry, looked up, the tested form may be a part): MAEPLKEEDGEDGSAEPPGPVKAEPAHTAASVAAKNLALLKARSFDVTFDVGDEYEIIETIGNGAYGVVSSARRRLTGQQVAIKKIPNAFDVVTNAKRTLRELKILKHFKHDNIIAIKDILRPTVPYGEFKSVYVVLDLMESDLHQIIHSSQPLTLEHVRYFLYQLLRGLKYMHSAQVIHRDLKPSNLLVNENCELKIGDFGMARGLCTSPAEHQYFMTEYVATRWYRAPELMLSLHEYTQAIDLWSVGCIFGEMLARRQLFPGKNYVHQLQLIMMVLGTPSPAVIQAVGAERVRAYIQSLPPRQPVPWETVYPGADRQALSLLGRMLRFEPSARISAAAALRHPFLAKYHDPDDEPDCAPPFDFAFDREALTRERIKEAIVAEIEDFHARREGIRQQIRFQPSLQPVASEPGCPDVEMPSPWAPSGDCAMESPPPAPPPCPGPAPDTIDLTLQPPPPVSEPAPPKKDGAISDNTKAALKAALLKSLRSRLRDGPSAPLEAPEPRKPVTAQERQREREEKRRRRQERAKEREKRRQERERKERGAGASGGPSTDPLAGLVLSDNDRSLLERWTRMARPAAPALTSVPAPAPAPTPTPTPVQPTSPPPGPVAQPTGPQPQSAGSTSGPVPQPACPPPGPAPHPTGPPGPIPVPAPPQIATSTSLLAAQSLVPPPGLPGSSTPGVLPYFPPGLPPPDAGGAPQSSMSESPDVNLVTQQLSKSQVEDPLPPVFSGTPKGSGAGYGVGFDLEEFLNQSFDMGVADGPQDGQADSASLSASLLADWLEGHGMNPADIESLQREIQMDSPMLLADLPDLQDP
# Sequence of NAD(+) hydrolase SARM1 (Homo sapiens) (Q6SZW1 whole entry, looked up, the tested form may be a part): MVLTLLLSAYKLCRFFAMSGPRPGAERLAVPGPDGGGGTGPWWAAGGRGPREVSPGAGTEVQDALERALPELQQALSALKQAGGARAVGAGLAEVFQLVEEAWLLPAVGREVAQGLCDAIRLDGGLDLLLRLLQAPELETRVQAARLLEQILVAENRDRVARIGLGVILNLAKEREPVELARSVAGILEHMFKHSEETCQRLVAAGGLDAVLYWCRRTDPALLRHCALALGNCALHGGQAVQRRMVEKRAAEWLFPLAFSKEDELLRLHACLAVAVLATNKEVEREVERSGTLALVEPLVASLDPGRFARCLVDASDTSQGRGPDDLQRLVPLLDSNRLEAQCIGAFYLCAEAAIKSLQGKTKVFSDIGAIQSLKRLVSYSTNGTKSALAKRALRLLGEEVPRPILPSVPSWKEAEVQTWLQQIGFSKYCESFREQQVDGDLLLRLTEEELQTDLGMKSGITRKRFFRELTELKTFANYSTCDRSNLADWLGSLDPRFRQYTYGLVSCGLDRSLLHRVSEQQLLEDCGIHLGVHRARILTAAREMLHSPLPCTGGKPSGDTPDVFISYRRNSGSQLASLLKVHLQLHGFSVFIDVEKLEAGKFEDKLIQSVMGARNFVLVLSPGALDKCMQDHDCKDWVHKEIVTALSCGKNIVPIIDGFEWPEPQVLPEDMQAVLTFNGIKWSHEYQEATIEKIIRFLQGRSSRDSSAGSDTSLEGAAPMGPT
compound,measurement,setting,value
CC(C)[N+](C)(CCC(C(N)=O)(c1ccccc1)c1ccccc1)C(C)C,score,[1],1.43
same,cytochrome c release ratio,[2],1.07
same,inhibition of aggregation,[3],35.2%
same,parasite load remaining,[4],94.4% (inactive) and 83.4% (inactive) and 60% (inactive)
same,viability,[4],100% and 76.1% and 93.6%
same,nuclear beta-catenin stimulation,[5]; at 10 µM,0.4% (inactive)
same,nuclear beta-catenin stimulation,"[5]; stimulation, at 2 µM",-0.3%
same,insulin secretion stimulation,[6],-0.4% (inactive)
same,viability decrease,[7],-32.8% (inactive)
same,tube area decrease,[8],-3.8% (inactive)
same,GLP1 secretion stimulation,[9],-1.4% (inactive)
same,inhibition of viability,[10],-3.83% (inactive)
same,viability decrease (inhibition),[11],22% (inactive)
same,viability decrease (inhibition),[12],-1.8% (inactive)
same,inhibition,[13],-13.2% (inactive)
same,red/green cell ratio (normalised),[14],0.98 (inactive)
same,normalised cell number,[14]; [20],1.19
same,normalised cell number,[14]; [21],1.17
same,activity remaining,[15],119% (inactive)
same,fold change,[16]; stronger effect = lower value,0.953 (inactive) and 0.875 (inactive)
same,fold change,[16]; [22],1.13 and 0.654
same,cell count,[16]; [23],8490 and 10700
same,cell count,[16]; [24],8910 and 12200
same,z-score,[17]; [25],-0.488 (inactive)
same,z-score,[17]; [26],-0.766
same,remaining NAD,[18],10 nM (inactive)
same,luciferase signal,[19],76 AU (inactive)
O=c1oc2ccccc2c(O)c1Cc1c(O)c2ccccc2oc1=O,score,[1],0.69
same,cytochrome c release ratio,[2],0.7
same,inhibition of aggregation,[3],42.1%
same,parasite load remaining,[4],87.2% (inactive) and 95.3% (inactive) and 51.7% (inactive)
same,viability,[4],97.7% and 68.2% and 89.1%
same,nuclear beta-catenin stimulation,[5]; at 10 µM,-0.1% (inactive)
same,nuclear beta-catenin stimulation,"[5]; stimulation, at 2 µM",-2.5%
same,insulin secretion stimulation,[6],-1% (inactive)
same,viability decrease,[7],97.6% (active)
same,tube area decrease,[8],26% (inactive)
same,GLP1 secretion stimulation,[9],-3.4% (inactive)
same,inhibition of viability,[10],90.5% (active)
same,viability decrease (inhibition),[11],107% (active)
same,viability decrease (inhibition),[12],92.1% (active)
same,inhibition,[13],-29.3% (inactive)
same,red/green cell ratio (normalised),[14],0.99 (inactive)
same,normalised cell number,[14]; [20],1.34
same,normalised cell number,[14]; [21],1.32
same,activity remaining,[15],120% (inactive)
same,fold change,[16]; stronger effect = lower value,0.822 (inactive) and 0.882 (inactive) and 0.865 (inactive)
same,fold change,[16]; [22],1.17 and 1.33 and 1.22
same,cell count,[16]; [23],8510 and 8000 and 10400
same,cell count,[16]; [24],10300 and 9060 and 12000
same,z-score,[17]; [25],-0.183 (inactive) and 0.389 (inactive)
same,z-score,[17]; [26],-0.295 and 0.839
same,remaining NAD,[18],10 nM (inactive)
same,luciferase signal,[19],28 AU (inactive)
CC(=O)NC1CCSC1=O (centres undefined),parasite load remaining,[4],132% (inactive)
same,viability,[4],109%
same,nuclear beta-catenin stimulation,[5]; at 10 µM,2.9% (inactive)
same,nuclear beta-catenin stimulation,"[5]; stimulation, at 2 µM",3%
same,insulin secretion stimulation,[6],0.7% (inactive)
same,viability decrease,[7],-1% (inactive)
same,tube area decrease,[8],8% (inactive)
same,GLP1 secretion stimulation,[9],-0.5% (inactive)
same,inhibition of viability,[10],-4.73% (inactive)
same,viability decrease (inhibition),[11],12.1% (inactive)
same,viability decrease (inhibition),[12],-3.7% (inactive)
same,inhibition,[13],18.8% (inactive)
same,red/green cell ratio (normalised),[14],0.96 (inactive)
same,normalised cell number,[14]; [20],1.05
same,normalised cell number,[14]; [21],1.02
same,fold change,[16]; stronger effect = lower value,0.927 (inactive)
same,fold change,[16]; [22],0.928
same,cell count,[16]; [23],7880
same,cell count,[16]; [24],8510
same,z-score,[17]; [25],-0.207 (inactive)
same,z-score,[17]; [26],-0.982
same,remaining NAD,[18],10 nM (inactive)
same,luciferase signal,[19],52 AU (inactive)
Cc1ccc(N=CN(C)C=Nc2ccc(C)cc2C)c(C)c1,parasite load remaining,[4],103% (inactive) and 56.6% (inactive)
same,viability,[4],84.4% and 95.1%
same,nuclear beta-catenin stimulation,[5]; at 10 µM,0.6% (inactive)
same,nuclear beta-catenin stimulation,"[5]; stimulation, at 2 µM",2.7%
same,insulin secretion stimulation,[6],1.3% (inactive)
same,viability decrease,[7],15.1% (inactive)
same,tube area decrease,[8],-4.8% (inactive)
same,GLP1 secretion stimulation,[9],-3.1% (inactive)
same,inhibition of viability,[10],2.47% (inactive)
same,viability decrease (inhibition),[11],-61.8% (inactive)
same,viability decrease (inhibition),[12],-5.9% (inactive)
same,inhibition,[13],17.7% (inactive)
same,red/green cell ratio (normalised),[14],1.11 (inactive)
same,normalised cell number,[14]; [20],1.13
same,normalised cell number,[14]; [21],1.26
same,activity remaining,[15],119% (inactive)
same,fold change,[16]; stronger effect = lower value,0.87 (inactive)
same,fold change,[16]; [22],1.15
same,cell count,[16]; [23],11000
same,cell count,[16]; [24],12600
same,remaining NAD,[18],10 nM (inactive)
same,luciferase signal,[19],32 AU (inactive)
